Most compounds without a hit are left out; they make up all but 8.7% or so of the library.
G9a block: blocks human histone lysine methyltransferase G9a. Q96KQ7. G9a H3K9 monomethylation, AlphaScreen, 2 h. Potency, µM (titrated, usually from 102 µM), most hits filed as inhibitors. hit rate 8.8% among 350,000. AID 504332; further: nearly all actives have a fitted effect of over 75% in size
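G9a (20 nM) preincubated 15 min RT with compounds, then 500 nM biotinylated H3K9 peptide and 20 uM SAM added; 2 h RT reaction. Monomethyl-H3K9 product detected by AlphaScreen with anti-H3K9me1 antibody, streptavidin donor and anti-rabbit IgG acceptor beads.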
HP1b chromo inh: inhibitors of HP1-beta chromodomain binding to methylated histone tails. P83916. AID 540317. Potency, µM (titrated, usually from 114 µM), actives largely listed as inhibitors. AlphaScreen HP1-beta / biotin-H3K9me3 peptide binding. hit rate 0.56% among 390,000; further: nearly all actives have a fitted effect of over 70% in size
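HP1-beta protein (50 nM final) preincubated 30 min at room temperature with biotinylated H3(1-18)K9me3 peptide (50 nM) in PBS pH 7.4, 0.01% Tween-20, then compound added for 30 min. AlphaScreen streptavidin donor/nickel chelate acceptor beads (10 ug/mL final), 30 min dark, luminescence read.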
BAZ2B block: blocks human BAZ2B | Q9UIF8 | AlphaScreen BAZ2B-H3K14Ac peptide displacement | Potency, µM (highest dose often 114 µM), hits mostly inhibitors | hit rate 4.4% among 360,000 | AID 504333; further: nearly all actives have a fitted effect of over 60% in size
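AlphaScreen luminescence quantifies BAZ2B engagement of H3K14Ac peptide; the protein and biotinylated peptide are both at 50 nM final, buffer PBS pH 7.4 with 0.01% Tween-20, all steps at room temperature.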
JMJD2A Tudor inh: blocks the human JMJD2A Tudor domain; O75164; AlphaScreen JMJD2A-Tudor / H3K4me3 peptide binding; Potency, µM (series often up to 114 µM), most hits filed as inhibitors; hit rate 4.4% among 390,000; further: nearly all actives have a fitted effect of over 50% in size
Target sequence (O75164 whole entry, looked up, the tested form may be a part): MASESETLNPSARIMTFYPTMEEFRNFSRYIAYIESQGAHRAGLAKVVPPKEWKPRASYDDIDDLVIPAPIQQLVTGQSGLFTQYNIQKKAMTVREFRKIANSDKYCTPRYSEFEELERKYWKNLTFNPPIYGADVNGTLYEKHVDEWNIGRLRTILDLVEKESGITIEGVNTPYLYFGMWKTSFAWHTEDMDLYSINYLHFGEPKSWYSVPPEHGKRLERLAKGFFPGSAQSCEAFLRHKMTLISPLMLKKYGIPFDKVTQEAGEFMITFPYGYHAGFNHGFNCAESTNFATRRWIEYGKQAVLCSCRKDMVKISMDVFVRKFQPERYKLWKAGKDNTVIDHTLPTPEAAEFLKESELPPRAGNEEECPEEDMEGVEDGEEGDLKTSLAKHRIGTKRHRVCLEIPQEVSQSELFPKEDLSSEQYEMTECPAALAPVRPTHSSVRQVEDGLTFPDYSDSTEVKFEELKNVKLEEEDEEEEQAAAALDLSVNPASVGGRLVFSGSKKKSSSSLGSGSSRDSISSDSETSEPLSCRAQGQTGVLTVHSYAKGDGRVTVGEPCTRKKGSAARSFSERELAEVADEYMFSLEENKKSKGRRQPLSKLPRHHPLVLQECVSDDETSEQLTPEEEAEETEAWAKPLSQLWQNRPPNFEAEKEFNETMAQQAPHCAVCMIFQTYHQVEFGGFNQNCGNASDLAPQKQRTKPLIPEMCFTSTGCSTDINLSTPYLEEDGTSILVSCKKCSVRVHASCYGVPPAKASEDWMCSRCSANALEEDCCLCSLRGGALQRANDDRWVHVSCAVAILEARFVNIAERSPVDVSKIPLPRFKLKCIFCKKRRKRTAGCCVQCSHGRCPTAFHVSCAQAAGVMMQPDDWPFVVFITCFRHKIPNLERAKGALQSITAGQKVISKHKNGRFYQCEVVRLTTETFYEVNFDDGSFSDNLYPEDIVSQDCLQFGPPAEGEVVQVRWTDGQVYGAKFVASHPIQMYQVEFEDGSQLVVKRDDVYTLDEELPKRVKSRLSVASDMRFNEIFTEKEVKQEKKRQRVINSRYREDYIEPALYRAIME
Sfp inh: Sfp phosphopantetheinyl transferase inhibition | Q9F4F7 | Biochemical Sfp PPTase activity, qHTS | Potency, µM, most hits filed as inhibitors | hit rate 3.5% among 310,000;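 further: the enzyme is Sfp with the accession as filed and its product quenches rhodamine fluorescence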
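Buffer: 50 mM Hepes-Na pH 7.6, 10 mM MgCl2, 0.01% Nonidet P-40, 0.01% BSA. Enzyme 15 nM, pre-exposed to compound 15 min; substrates then added and fluorescence change tracked over 30 min.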
12-LOX inh: inhibitors of human 12S-lipoxygenase ALOX12; hit rate 1.1% among 580,000; Potency, µM (doses to about 108 µM), most hits filed as inhibitors; AID 1671190; P18054; purified 12hLO, xylenol orange hydroperoxide absorbance
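Purified human 12hLO at 150 nM in 25 mM Hepes, 0.01% Triton X-100, pH 7.0, preincubated 15 min at room temperature with compound. Reaction started with 40 uM arachidonic acid, 30 min at room temperature. Hydroperoxide measured by Fe-xylenol orange, 573/405 nm absorbance ratio.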
Hits are given with their value; [ ] = another dose, or the depositor's remark. The call rests on the fitted dose curve; in most records, active means well fitted curve in the direction sought with a large enough effect; inconclusive means small, poorly fitted or top-dose-only effect, or another doubt; inactive means no such curve, though single readings can be large; an effect the other way counts as inactive or inconclusive.

Results for Cc1noc(C)c1[S+](=O)([O-])N1CCN(c2nc3ncccc3o2)CC1 ?
12-LOX inh: inactive

How did COc1ccc(C[C@H](NC(=O)[C@@]2(O)C[C@@H](O)[C@H](O)[C@@H](NC(=O)CC(C)(C)C)C2)C(N)=O)cc1 do in these assays?
12-LOX inh: inactive

What do the screens show for `CCOC(=O)c1ccc(NC(=O)c2nc(S(=O)(=O)Cc3ccccc3)ncc2Cl)cc1`?
G9a block: 22.4µM; HP1b chromo inh: inactive; BAZ2B block: inactive; JMJD2A Tudor inh: inactive; Sfp inh: inconclusive; 12-LOX inh: inactive

What do the screens show for `CS(=O)(=O)c1ccc(C(=O)OC2CCOC2=O)cc1[N+](=O)[O-]` (stereo not drawn)?
G9a block: 50µM; HP1b chromo inh: inactive; BAZ2B block: inactive; JMJD2A Tudor inh: inactive; Sfp inh: inactive; 12-LOX inh: inactive

What do the screens show for `CC(C)OC(=O)c1cccnc1SCc1cc(=O)n2ccccc2n1`?
G9a block: 50.1µM; HP1b chromo inh: inactive; BAZ2B block: inactive; JMJD2A Tudor inh: inactive; Sfp inh: inactive; 12-LOX inh: inactive

Results for COc1ccc(-c2c([C@H]3[C@@H]4C=CCC[C@@]4(C)C(=O)N3Cc3ccccc3)ccc3ccccc23)cc1OC ?
G9a block: inactive; HP1b chromo inh: inactive; BAZ2B block: inactive; JMJD2A Tudor inh: inactive; Sfp inh: inactive; 12-LOX inh: inactive

Results for COCC(C)n1c(C)cc(C(=O)COc2ccc(N(C)S(=O)(=O)c3ccc(NC(C)=O)cc3)cc2)c1C (stereo not drawn) ?
G9a block: 35µM; HP1b chromo inh: inactive; BAZ2B block: inconclusive; JMJD2A Tudor inh: inactive; 12-LOX inh: inactive

Results for COc1ccc(NC(=O)c2cc(-c3ccc(C)o3)nc3ccccc23)c(OC)c1 ?
HP1b chromo inh: inactive; JMJD2A Tudor inh: inconclusive; 12-LOX inh: inconclusive

What do the screens show for `CCOc1ccccc1C(=S)NC1CCCCC1`?
G9a block: 35µM; HP1b chromo inh: inactive; BAZ2B block: inactive; JMJD2A Tudor inh: inactive; Sfp inh: 89µM; 12-LOX inh: inconclusive

Results for O=c1[nH]c(=O)c2nnc(N/N=C\c3ccc(O)cc3)nc2[nH]1 ?
G9a block: 11.2µM; HP1b chromo inh: inactive; BAZ2B block: inconclusive; JMJD2A Tudor inh: inconclusive; Sfp inh: inconclusive; 12-LOX inh: inactive

What do the screens show for `O=C(Nc1ccccn1)c1ccc2c(c1)OCO2`?
G9a block: 50.1µM; HP1b chromo inh: inactive; BAZ2B block: inactive; JMJD2A Tudor inh: inactive; Sfp inh: inactive; 12-LOX inh: inactive

How did O=C(/C(Br)=C/Nc1cc(Cl)ccc1Cl)C(F)(F)F do in these assays?
G9a block: 10µM; HP1b chromo inh: inactive; BAZ2B block: inconclusive; JMJD2A Tudor inh: inconclusive; Sfp inh: inactive; 12-LOX inh: inactive

What do the screens show for `Cc1sc2nc(CSCC(=O)N(C)c3ccccc3)[nH]c(=O)c2c1C`?
G9a block: inactive; HP1b chromo inh: inactive; BAZ2B block: inactive; JMJD2A Tudor inh: inactive; Sfp inh: inactive; 12-LOX inh: inactive

How did CCOC(=O)c1c(NC(=S)Nc2ccccc2)sc(C)c1C do in these assays?
G9a block: inconclusive; HP1b chromo inh: inactive; BAZ2B block: inactive; JMJD2A Tudor inh: inactive; Sfp inh: inactive; 12-LOX inh: inactive

What do the screens show for `N#C/C(=C\c1ccc(O)c(O)c1)C(=O)N1CCc2ccccc21`?
G9a block: 6.3µM; HP1b chromo inh: inconclusive; BAZ2B block: 8.9µM; JMJD2A Tudor inh: 16µM; 12-LOX inh: inconclusive

How did COc1ccc(CN2C[C@@H](F)[C@@H](OCc3nc4ncccc4[nH]3)C2)cc1 do in these assays?
12-LOX inh: inactive

What do the screens show for `CC(C)c1ccc(N2CC(c3nc(-c4ccccn4)no3)CC2=O)cc1` (stereo not drawn)?
12-LOX inh: inactive

Results for COc1ccccc1N1CCN(C(=O)c2sc3nc(-c4ccc(F)cc4)cn3c2C)CC1 ?
G9a block: 28.2µM; HP1b chromo inh: inactive; BAZ2B block: inconclusive; JMJD2A Tudor inh: inactive; Sfp inh: inactive; 12-LOX inh: inactive

Results for Cn1c(C(=O)Nc2ccc3c(c2)OCO3)cc2sccc21 ?
G9a block: 31.6µM; HP1b chromo inh: inactive; BAZ2B block: inactive; JMJD2A Tudor inh: inconclusive; Sfp inh: inactive; 12-LOX inh: inconclusive

Results for Cc1sc2nc3c(SC(C)C(=O)O)cc(C(=O)c4ccccc4O)cn3c(=O)c2c1C (stereo not drawn) ?
G9a block: 50µM; HP1b chromo inh: inactive; BAZ2B block: inconclusive; JMJD2A Tudor inh: inactive; Sfp inh: 50µM; 12-LOX inh: inconclusive

Results for O=C(c1cnn2c1NC(c1ccc(Br)cc1)CC2C(F)(F)F)N1CCN(C23CC4CC(CC(C4)C2)C3)CC1 (stereo not drawn) ?
G9a block: 28µM; HP1b chromo inh: inactive; BAZ2B block: inactive; JMJD2A Tudor inh: inactive; Sfp inh: inactive; 12-LOX inh: inconclusive

How did COC[C@H]1CCCN1C(=O)[C@@H](C)C1CC[C@@]2(C)CC[C@H](NC(=O)Cc3ccccc3)[C@@H](C)[C@@H]2[C@H]1O (stereo partly drawn) do in these assays?
12-LOX inh: inactive

What do the screens show for `Cc1nc2c3ccccc3nc(NNC(=O)CCC(=O)N3CCC(C)CC3)n2n1`?
G9a block: 79µM; HP1b chromo inh: inactive; BAZ2B block: inactive; JMJD2A Tudor inh: inactive; Sfp inh: inactive; 12-LOX inh: inactive

Results for Cc1ccc(NC(=O)Cn2cc(S(=O)(=O)Cc3ccc(F)cc3)c3ccccc32)cc1Cl ?
G9a block: inactive; HP1b chromo inh: inactive; BAZ2B block: 50.1µM; JMJD2A Tudor inh: 56.2µM; 12-LOX inh: 10µM

Results for CCn1cc([N+](=O)[O-])c(C(=O)N2N=C(c3ccc(OC)cc3OC)CC2c2ccccc2O)n1 (stereo not drawn) ?
G9a block: 45µM; HP1b chromo inh: inconclusive; BAZ2B block: inactive; JMJD2A Tudor inh: inconclusive; Sfp inh: inactive; 12-LOX inh: inactive

What do the screens show for `CC(C)NCc1ccc(-c2ccc(C(C)O)cc2)o1` (stereo not drawn)?
12-LOX inh: inactive

How did O=C(/C=C\c1ccco1)Oc1cccc2cccnc12 do in these assays?
G9a block: inactive; HP1b chromo inh: inactive; BAZ2B block: 31.6µM; JMJD2A Tudor inh: inconclusive; Sfp inh: inconclusive; 12-LOX inh: inactive

Results for Cc1nc([C@H]2CCN(Cc3ccc(C(F)(F)F)cc3)C[C@H]2NC(=O)C2CC2)n[nH]1 ?
12-LOX inh: inactive

What do the screens show for `Cc1cc(-n2c(C)cc(C(=O)CSc3nncn3C)c2C)no1`?
HP1b chromo inh: inactive; JMJD2A Tudor inh: inactive; 12-LOX inh: inactive

Results for COc1cc(C(=O)NC(c2ccccc2Cl)c2cc(Cl)c3cccnc3c2O)cc(OC)c1OC (stereo not drawn) ?
G9a block: inactive; HP1b chromo inh: inactive; BAZ2B block: inactive; JMJD2A Tudor inh: inactive; 12-LOX inh: inactive
